Test results: PubChem BioAssay AID1508600 (Functional Genomics Laboratory (NCATS/FGL), 2020)
Among all 53,000 sequences or so, about 3,700 (7%) were called active. Many of the other results were omitted from the sample, so actives are more common in it than they were. Unmarked numbers belong to inactive results.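 The calls were made as follows: active = gene knockdowns whose robust z-score for IL-1 alpha signal is at least 2 or at most -2, so actives lie on both sides; inactive = the rest.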

Assay: Components of the Cytosolic LPS Sensing Pathway: Gene Identification via Genome-wide siRNA Screen;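 also: robust z of the log signal after scaling to non-targeting control siRNA wells of the plate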
Conditions: RAW264.7 macrophages, IL-1a HTRF, actives lie on both sides, screened at 100 nM (by protocol), cells primed 5 h with Pam3CSK4 first
In short: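 Mouse macrophage line RAW264.7 is transfected with siRNA (100 nM final), grown 48h, primed with TLR ligand Pam3CSK4 5 h and given intracellular LipidA 24 h. IL-1a in supernatant is read by HTRF and viability by luminescence.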

Sequence | z-score
GCAAGUUGUCAAAUCUAAATT against Tspan13 | 1.42
GGAAGCACUUCUGCUUUCUTT against Azin2 | -0.0234
CCUGCUCUAUGGCAGAACGTT against Nkx2-4 | 0.992
GCGACAUAACUGCAUUCAATT against Kcnh1 | 2.79 (active)
GGACGUAUAUCCUUUUAUGTT against Spaar | -0.151
GCAAGCUAAUGAGCUACAATT against Samd9l | -0.107
CCUUUUUUUGGUAACUCGUTT against Sox11 | -0.0308
CGUAAACACUCCUAACUUUTT against Hif1a | -0.543
GCCAGUAAGGAAUUCAACUTT against C3 | -1.29
GGCCAUAGAUAUUCAAGGUTT against Olfr218 | 0.293
GGCUUUCUUCAGUUUUGUCTT against Slc33a1 | -1.37
GGUGCUGAAUUUGAUCAAGTT against Rpa2 | 1.83
GCCUUUAACAGCUCUUAAUTT against Gm4894 | 0.999
GGUUUUUGGGAAUUGGCUUTT against Sfxn5 | -0.0222
GCACAAGAGGUAUCCUUGCTT against Gm5111 | 0.000682
GGUAGAAGCAGAGUUACCATT against Spata32 | -1.64
GCACAGCGGUAAACAAAAUTT against Ywhaz | -0.00575
GCCGUCUCUGUGUCACAAATT against Sirt1 | -2.19 (active)
CCCUAGAAUUAUAUCCUGUTT against Col4a1 | -0.494
GGUGGUCUACCAGCAUUUGTT against Pde4dip | 2.16 (active)
GGGCAUGGGAUUUAAUUCUTT against Dnajc11 | 1.54
GGCCCUAAUAGCAACAGGATT against Ubqln2 | -1.31

Sequence | z-score
GGAAAGGUAAUGCAUCACATT against Rev3l | -1.68
GCCAAUGACCCAAAUUCUATT against Ppip5k1 | 0.812
GGUGUAACUCCUUCAUUGATT against Ripor2 | -3.12 (active)
GGAUACAAAUCCAGAUUCUTT against Pex26 | -0.982
GGCUGUAAAACUCUGGUUUTT against Vmn1r195 | 2.82 (active)
GGAGAGUGUGUUUUCAGGCTT against Bop1 | 3.08 (active)
GCCACGAACAUGAUGUACATT against Slco3a1 | 0.229
GCUGUGUCACUACUUCGAUTT against Rpp40 | 1.32
GGCAGUCUUGUCCCUUGUATT against Myl12a | -0.74
CCAGACUACGGUGCUAAGATT against Defb21 | 2.49 (active)
GGACUUCUUCGAUUGUUCUTT against Chchd1 | 0.475
CCCUUUCGACAGAUUAGACTT against Zfp69 | -1.23
GGUUUAACUAGAAUUUGGUTT against Cyp2ab1 | 1.75
GGCAUCUUUCAUAAAACCGTT against Atad3aos | -0.622
GCUUCAACAGUAAUAAUCGTT against Adamtsl1 | 2.75 (active)
GCAGGCUCUGCAUGAAGCATT against Alpl | -0.213
GCUCUUGCUACUUUUUUCUTT against Olfr823 | -0.108
GCACGAGACACUUUUCAUUTT against Dnajb5 | -0.0852
GGGCUAUCUAUCAUAGUUUTT against Scp2 | 1.17
CCCUCGUCUGAAAUGGAAATT against Nploc4 | -2.02 (active)
CGAGAUUAUCAGUCAAUUGTT against Tex24 | 2.02 (active)
GGUUGUGAACAGUCCACCCTT against Ski | 0.461

Sequence | z-score
GGAAAUGUUUCUGUUCAUUTT against Nipsnap3b | 0.295
CGAGUUCAAACCGUCCUCUTT against Sdhc | 0.105
CCCUGUAUAUAUUUGCUGATT against Clca3a2 | 2.78 (active)
CCUUUUCCAUGCCUACUCCTT against Bag3 | 0.339
GGACAUGGUCCUUCCUAAATT against Arl8b | 0.944
GGAAGAUAAUAUCCUUUGGTT against Olfr734 | -1.02
GGCCCUAUUAGAGAUAAAATT against Robo3 | -1.2
GCAGAGUGACUUUGAAGCGTT against Klf10 | 0.844
GCAAACUAUUUGUCUGGUGTT against Ripk1 | 0.7
GGAUCGAGUUUGGUGUAGATT against Usp10 | -1.39
GGUAUUUUUCAUGGCUCUCTT against Olfr305 | -0.0328
GGAAACCUUUUACCUUUAATT against Padi1 | -0.874
GCACUCAUUGCCAGGGUCATT against Pycard | -2.54 (active)
GACCACUUCCUUCUAUGCCTT against Slc35c1 | -2.07 (active)
CCCAGUUCUGUCCUACUUATT against Efcab6 | -2.79 (active)
GGCAAUGAUGAUCUCCUCUTT against Htra3 | 0.434
UUCUACUGGGCUUAACCAGTT against Olfr1032 | 1.86
GCUCACACUCUUCAUUAUCTT against Olfr1408 | -2.91 (active)
GGUGUAAGAACUUCAAGUUTT against Tlr9 | 0.199
GGAGCUCUAAAAUUGACUUTT against Zfp92 | 1.17
CCUGUGAAUACUUUCACUCTT against Bok | 0.115
GGCUGGCUUUGAACUCAAUTT against Zfp36 | -1.28

Sequence | z-score
GGAGAAGACCAUAAAGAAGTT against Flywch1 | -0.554
GGAAGCUUCAAGCCAUGGUTT against Creb3 | -0.919
GGGUCAUCCAAAUGGUUUGTT against Grm6 | 0.323
GGCACAAAAGAAGAAGAUGTT against Retsat | -1.7
CCUUUGGAAUUUCUAAUACTT against Stil | -0.286
GGUGUGUGAACCAUGUGUGTT against Olfr157 | -1.03
CCUUUUAGCUCUGUGUAUUTT against Gldc | -0.0983
GGAGAACUUCAACAAUGUCTT against Tesc | 0.46
GGACCCUGCUUUUUAAAAATT against Harbi1 | 0.293
GCAUUUAUAUGAGAUGCAGTT against Fam210a | 0.108
GGGACUGAGGACUACAUUCTT against Eif1b | -1.17
GCAACGAGGUACUGUUUUATT against Rab7b | 0.626
GGAGGAGUUCCAGAUCCACTT against Pald1 | -0.356
CGCAUCAUAUUCUGAUUCCTT against Rmnd5b | 0.138
GGAGUUGCCAUGCUCAACATT against Olfr808 | 0.193
GGUCUUUUCUAUUAUGGGATT against Strc | 1.22
GGCUGAAUGUCGCUUAGAGTT against 9030612E09Rik | -0.875
GGACCUGUUUGAGCAGAGGTT against Eps8l2 | 0.539
CCAGGAAGUUACAAUUCAATT against Ccpg1 | 0.181
GGUUCACUCCUGAUACCACTT against Ddo | 1.29
GGGAUAUCUAAUCAAAACCTT against St8sia5 | -0.131
GGAAAAGAAAGCAAAGAGATT against Dach1 | -1.15

Sequence | z-score
CCGCCCGCUCAACACUAAUTT against Zfp36l3 | -2.39 (active)
GAAGUGAUGCUGCUAGUAGTT against A030005L19Rik | -2
GCUAAUUCCCUGGCCUCAATT against Tro | -0.627
GGCACUGUUCUCAUCUGUGTT against Olfr736 | -2.41 (active)
GGACAGCAAGAUGAAGAUGTT against Il17ra | -1.32
GGAGAAAGGAUUGUGUUUGTT against Clec10a | 2.2 (active)
GCGAUCACUUUUCAAGUUUTT against Rnf139 | 0.0177
GGAUCCUGCAUAUCUCAAATT against Mrps18c | 0.186
GGCGGUACCUCUUCUUCAUTT against Aipl1 | 2.32 (active)
CCCUGGCCAAACAUAGUGGTT against Efcab12 | 0.278
GGAUAUAGGUGUGAUCUAGTT against Mxra7 | 0.9
GGUACUUGUACUAAUCGCUTT against Lpcat2 | 0.683
CCAAAAAAGUUAGUUGUGGTT against Phf6 | 1.23
CCUUACUCAAGAUCCUGCUTT against Olfr1243 | -0.23
GGGUUGUUUGCUGGUUUGUTT against Tmbim4 | 0.885
GGAGAAAUUGCCUUUGAUCTT against Pdik1l | 0.416
GGAGUACUUUGGAAUAGCATT against Frmd4a | -0.467
GCCAGAAAUACCUGUCGGATT against Cdc37 | -0.229
GGGCAGAAUGCCAGUGUACTT against Kif22 | -0.305
CGUGGAAGAAAUAAUUAGGTT against Faap24 | 0.664
